Sampled rows, rich in hits. Any-hit rate of the full collection: about 21%.
Pf growth 48h – P. falciparum growth inhibition at 48 hours (one generation); P. falciparum luciferase growth in erythrocytes, 48 h; Potency, µM (highest dose often 28.7 µM), for the others: at the top dose activity change, negative = inhibition, actives largely listed as inhibitors; actives 5.9% (n = 310,000); note: potency is the fitted concentration of half-maximal effect; % is set by controls: 0 for no effect and ±100 for the full control effect
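Luminescence readout; reporter = integrated firefly luciferase in P. falciparum. RBC culture at 2% hematocrit, 0.1% parasitemia final, 37 C/5% CO2; decreased signal taken as growth inhibition.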
Pf growth 96h – P. falciparum growth inhibition at 96 hour, primary screen for plastid delayed-death inhibitors. P. falciparum luciferase reporter growth, 96 h. Potency, µM (doses to about 28.7 µM), for inactives: at the highest dose activity change, negative = inhibition, most hits filed as inhibitors. actives 6.9% (n = 320,000). AID 504834; note: potency is the fitted concentration of half-maximal effect; % is set by controls: 0 for no effect and ±100 for the full control effect
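Cell-based qHTS: luciferase-tagged P. falciparum in erythrocytes (2% hematocrit, 0.05% parasitemia final) incubated with compounds for 96 hours, 37 C, 5% CO2; luciferase detection reagent then added and luminescence measured.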
Shiga toxin inh – Shiga toxin inhibition; Vero cells, Shiga toxin protein synthesis inhibition reporter; inhibition, % at 38.7 µM; actives 9.2% (n = 290,000); AID 2315; in the data active = inhibition mostly above about 28%, no sharp cut-off; inactive = mostly below about 43%; note: 0% is about no effect
NS1 inh – influenza NS1 inhibition. Potency, µM (highest dose often 46.1 µM), inactives show top-dose activity, positive = more growth. AID 2326. actives 0.4% (n = 270,000); calls by dose curve; note: potency is the fitted concentration of half-maximal effect; actives are rising curves; nearly all actives have a fitted effect of over 50% in size
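Compounds were scored for reversing the slow growth caused by influenza A NS1 in S. cerevisiae, measured by optical density at 600 nm. Assay medium contained 2% galactose at pH 6.0; NS1-free yeast of the same strain were the positive control.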
Cycloheximide cs – affects cycloheximide protein synthesis inhibition readout, counter-screen | cell reporter, cycloheximide protein synthesis inhibition counterscreen | max response, % | actives 12% (n = 300,000); in the data active = max response mostly above about 13%, no sharp cut-off; inactive = mostly below about 14%; note: read at 38.3 µM for the half of the compounds with a filed dose; 0% is about no effect
* hit, by the source's call; ! = not active in a repeat; [ ] = dose if it differs, or a comment. Unless noted, calls come from the whole dose curve; as a rule, active = well fitted inhibition curve with a large enough effect; inconclusive = small, poorly fitted or top-dose-only effect, or another doubt; inactive = no such curve, though single readings can be large or run the other way.

`Cc1c(-n2c(SC(C)C(=O)NC(N)=O)nc3ccccc3c2=O)c(=O)n(-c2ccccc2)n1C` (stereo unspecified) gave Pf growth 48h -10%, Pf growth 96h -13%, Shiga toxin inh 2 and Cycloheximide cs -3.
`N#CCCN1CCn2c1nc1ccccc12` gave Pf growth 48h 12%, Pf growth 96h 16%, Shiga toxin inh 12, NS1 inh 2% and Cycloheximide cs 14.
For Cc1ccc(CN2C(=O)CSC(C)C2=O)cc1 (stereo unspecified) the results were Pf growth 48h -8%, Pf growth 96h 2%, Shiga toxin inh -9, NS1 inh -5% and Cycloheximide cs -4.
For O=C(Nc1nc2ccccc2n1CCN1CCCCC1)c1ccc(Cl)cc1 the results were Pf growth 96h 49%, Shiga toxin inh 36, NS1 inh 4% and Cycloheximide cs 10.
For Cc1ccc2oc(=O)c3cnn(CC(=O)NC4CCCCC4C)c3c2c1 (stereo unspecified) the results were Pf growth 96h inconclusive, Shiga toxin inh -14, NS1 inh -3% and Cycloheximide cs -2.
`Cc1cccc(OCc2cc(-c3ccccc3)no2)c1C` gave Pf growth 96h 99%, Shiga toxin inh 86*, NS1 inh -6% and Cycloheximide cs 48*.
Screening O=c1cc(-c2ccccc2)nc(SCc2ccccc2F)[nH]1 returned Pf growth 48h -4%, Pf growth 96h 2%, Shiga toxin inh 7, NS1 inh 0% and Cycloheximide cs -4.
For Cc1ccc(S(=O)(=O)Nc2cc(=O)[nH]c3c2CCC3)cc1 the results were Pf growth 48h 38%, Pf growth 96h 37%, Shiga toxin inh 0, NS1 inh 0% and Cycloheximide cs -1.
Cc1ccc(NCC(=O)N/N=C\c2ccc([N+](=O)[O-])o2)cc1 was read as Pf growth 48h inconclusive, Pf growth 96h 5.2µM*, Shiga toxin inh -5, NS1 inh -14% and Cycloheximide cs 1.
For CC[N+](CC)(CCNC(=O)C(=O)NCC[N+](CC)(CC)Cc1ccccc1Cl)Cc1ccccc1Cl the results were Pf growth 48h inconclusive and Pf growth 96h 6µM*.
CC(C)(C)c1ccc(C(=O)Nc2nnc(SCC(=O)NCC3CCCO3)s2)cc1 (stereo unspecified) was read as Pf growth 48h -1%, Pf growth 96h -53%, Shiga toxin inh 110*, NS1 inh 5% and Cycloheximide cs 56*.
CCOC(=O)CNC(=O)N1CCCC(N(C)CCc2ccccc2)C1 (stereo unspecified) was read as Pf growth 48h -1%, Pf growth 96h -9%, Shiga toxin inh -4, NS1 inh 9% and Cycloheximide cs 0.
Screening Cc1nc(NC(=O)c2cc3c(s2)CCCCC3)sc1C(=O)N(C)C returned Pf growth 48h 19%, Shiga toxin inh 102*, NS1 inh -67% and Cycloheximide cs 21*.
For O=C(Nc1ccc(N2CCOCC2)c(Cl)c1)c1cc(F)c(F)cc1Cl the results were Pf growth 48h 16%, Shiga toxin inh 27, NS1 inh -1% and Cycloheximide cs 19*.
Screening Cn1nc(OC(=O)Nc2ccccc2)cc1C(F)(F)F returned Pf growth 48h 63%, Pf growth 96h 87%, Shiga toxin inh 37*, NS1 inh -9% and Cycloheximide cs 28*.
`O=C(CN(Cc1ccccc1)C(=O)CNS(=O)(=O)c1ccc(Cl)cc1)NCC1CCCO1` (stereo unspecified) gave Pf growth 48h 29%, Pf growth 96h inconclusive, Shiga toxin inh -10, NS1 inh 0% and Cycloheximide cs -5.
N#Cc1c(N)n(-c2cccc(C(=O)O)c2)c2nc3ccccc3nc12 was read as Pf growth 48h 35%, Pf growth 96h 42%, Shiga toxin inh 10, NS1 inh -2% and Cycloheximide cs -2.
For O=C(Nc1ccc(N2CCCC2)c(Cl)c1)c1cccnc1 the results were Pf growth 48h inconclusive, Pf growth 96h inconclusive, Shiga toxin inh 54*, NS1 inh inconclusive and Cycloheximide cs 39*.
`O=C(CCN1CCN2CCCC2C1)N1c2ccccc2Sc2ccc(Cl)cc21` (stereo unspecified) gave Pf growth 48h inconclusive, Pf growth 96h 11µM*!, Shiga toxin inh -11, NS1 inh 2% and Cycloheximide cs -2.
For CCOC(=O)c1c(C)c(C(=O)NCc2cccnc2)c(C)n1C the results were Pf growth 48h 23%, Pf growth 96h -12%, Shiga toxin inh 9, NS1 inh -13% and Cycloheximide cs 8.
`COc1ccc(-c2cc(COc3ccccc3)on2)cc1` gave Pf growth 48h 191%, Pf growth 96h 118%, Shiga toxin inh 67* and Cycloheximide cs 49*.
For O=C(CNC(=O)Cc1ccccc1)NCc1cccs1 the results were Pf growth 48h 1% and Pf growth 96h 56%.
Screening CCC1CCCCN1CCCNS(=O)(=O)c1ccc2c(c1)oc(=O)n2C (stereo unspecified) returned Pf growth 48h 12µM*, Pf growth 96h 2.9µM*, Shiga toxin inh -7, NS1 inh 4% and Cycloheximide cs -3.
For CC(C)c1nnc(N2C(=O)C(O)=C(C(=O)c3cccs3)C2c2ccccc2)s1 (stereo unspecified) the results were Pf growth 48h 21%, Pf growth 96h -15%, Shiga toxin inh 55*, NS1 inh 10% and Cycloheximide cs 21*.
For COc1ccc2cc(CN(CC3CCCO3)S(=O)(=O)c3ccc(C(C)=O)cc3)c(=O)[nH]c2c1 (stereo unspecified) the results were Pf growth 96h inconclusive, Shiga toxin inh 64*, NS1 inh 6% and Cycloheximide cs 19*.
For CCOC(=O)c1c(NC(=O)Cn2nc(C(=O)O)c3ccccc3c2=O)sc2c1CCC(C)C2 (stereo unspecified) the results were Pf growth 48h -5%, Pf growth 96h 35%, Shiga toxin inh -7, NS1 inh 1% and Cycloheximide cs 13.
`Nc1nc(-c2ccccc2)nc(-c2ccccc2O)n1` gave NS1 inh -24%.
For CC(=O)Nc1ccc(/C=C(\C#N)C(=O)NC2CCCCC2)cc1 the results were Pf growth 48h -27%, Pf growth 96h -15%, Shiga toxin inh -9, NS1 inh 2% and Cycloheximide cs 3.
For O=C(Nc1ccc(Br)cc1)C1OCCc2ccccc21 (stereo unspecified) the results were Pf growth 48h inconclusive, Pf growth 96h inconclusive, Shiga toxin inh 51*, NS1 inh -69% and Cycloheximide cs 18*.
Screening COc1nc(-c2ccccc2)ccc1-c1noc(COc2ccccc2)n1 returned Pf growth 48h 4%, Shiga toxin inh 24, NS1 inh -35% and Cycloheximide cs 17.
For O=C(Nc1ccccc1)Oc1ccccc1 the results were Pf growth 48h 31%, Shiga toxin inh -2, NS1 inh 2% and Cycloheximide cs 7.

Compound activity from PubChem.
